Usually inhibition stands for the change of the read-out against control, counted positive when it falls.

Type in all cases: functional
For test [1], the target named is Solute carrier family 2, facilitated glucose transporter member 1 (Homo sapiens) (UniProt P11166). As to the kind of experiment: ST_JUDE_LEISH: Cytotoxicity at 2uM final concentration against transgenic Leishmania Mexicana promastigotes LmGLUT1 that are glucose transport deficient and complemented with the human glucose transporter GLUT1. Activity is measured by DNA content using SYBR green in vitro.

The target in test [2] is Hexose transporter 1 (Plasmodium falciparum) (UniProt O97467). As to the kind of experiment: ST_JUDE_LEISH: Cytotoxicity at 2uM final concentration against transgenic Leishmania Mexicana promastigotes LmPfHT that are glucose transport deficient and complemented with the Plasmodium falciparum hexose transporter. Activity is measured by DNA content using SYBR green in vitro.

Test [3] concerns the target Glucose transporter (Leishmania mexicana) (UniProt O61059). As to the kind of experiment: ST_JUDE_LEISH: Cytotoxicity at 2uM final concentration against transgenic Leishmania Mexicana promastigotes LmGT2 that are glucose transport deficient and complemented with the L. Mexicana glucose transporter 2. Activity is measured by DNA content using SYBR green in vitro.

Chain of Solute carrier family 2, facilitated glucose transporter member 1 (Homo sapiens) (P11166 whole entry): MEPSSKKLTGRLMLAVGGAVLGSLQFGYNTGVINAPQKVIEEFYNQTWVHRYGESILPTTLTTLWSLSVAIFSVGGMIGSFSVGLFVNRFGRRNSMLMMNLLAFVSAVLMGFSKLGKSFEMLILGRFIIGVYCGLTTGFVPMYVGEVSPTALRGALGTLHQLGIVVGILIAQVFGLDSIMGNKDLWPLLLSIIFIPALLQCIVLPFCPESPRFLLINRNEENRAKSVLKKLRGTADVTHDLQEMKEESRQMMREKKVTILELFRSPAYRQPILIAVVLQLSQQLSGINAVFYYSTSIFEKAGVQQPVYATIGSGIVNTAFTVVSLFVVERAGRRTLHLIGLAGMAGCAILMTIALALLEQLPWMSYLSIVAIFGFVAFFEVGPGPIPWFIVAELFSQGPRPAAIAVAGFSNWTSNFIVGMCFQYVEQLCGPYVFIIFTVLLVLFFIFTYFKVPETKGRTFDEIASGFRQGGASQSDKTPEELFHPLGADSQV

Consider `CCCN1CCC2(CC1)NC(C(=O)NCCC(C)C)Cc1c2[nH]c2cc(Cl)ccc12` (stereo not drawn), for which the inhibition in test [1] stood at 6.25%; in test [2], 6.94%; in test [3], 2.82%.

Take `Cc1cccc2nc(-c3ccc(-c4cccc(NC(=O)Nc5ccccc5)c4)cc3)[nH]c12`: the inhibition was found to be 9.16% in test [1], 9.91% in test [2] and 8.18% in test [3].

Take `COc1ccc2nccc([C@H](O)CN3CCC(NCc4ccc5c(c4C)OCCO5)CC3)c2n1`: the figures for the inhibition in test [1], in test [2] and in test [3] were 41%, 59.7% and 69.1%, respectively.

Regarding `Cc1nc2nc(N)nc(N)c2c(C)c1Cc1ccccc1`, the inhibition is 3.29% in test [1], 2.88% in test [2] and 1.2% in test [3].

With `CC(ON1C(N)=NC(N)=NC1(C)C)c1ccccc1` (stereo not drawn), the inhibition in test [1] came out at 5.91%; in test [2] it was 4.22%; in test [3] it was 6.95%.

As to `Cn1c(NC(=O)c2ccc(CNC(=O)c3ccc(O)c(-c4ccc(Cl)c(Cl)c4)c3)cc2)nc2ccccc21`, the inhibition in test [1] is 4.29%; in test [2], 3.37%; in test [3], 3.29%.

Take `Cn1nccc1C(=O)NCCNCc1ccc(-c2ccc(-c3nc4cc(C(F)(F)F)ccc4[nH]3)cc2)cc1`: the inhibition in test [1] is 6.01%; in test [2], 0.59%; in test [3] it was 4.43%.

For the molecule `Cc1cc(Nc2ccncc2)n2nc(C)c(-c3ccccc3Cl)c2n1`, the inhibition came out at 2.97% in test [1], 1.58% in test [2] and 6.28% in test [3].

For `CC(C)(C)COC(=O)c1ccc(NC(=O)N[C@@H](Cc2ccc(O)cc2)C(=O)NC2CCN(Cc3ccc(O)cc3)C2)cc1` (stereo partly drawn), the figures for the inhibition in test [1], in test [2] and in test [3] were -2.22%, -2.38% and -0.79%, respectively.

As for `Oc1c(C(Nc2nc3ccccc3s2)c2ccccc2)ccc2cccnc12` (stereo not drawn), the inhibition is 2.66% in test [1], 3.92% in test [2] and -1.54% in test [3].

As for `O=C(NC(Nc1ccc([N+](=O)[O-])cc1)C(Cl)(Cl)Cl)c1cccc(Cl)c1` (stereo not drawn), the inhibition in test [1] was 4.07%; in test [2], 3.95%; in test [3] it was 3.37%.

Take `CCn1c(C=Cc2cc(Br)ccc2O)nc2ccccc2c1=O`: the values for the inhibition in test [1], in test [2] and in test [3] were -1.02%, 0.39% and 0.51%, respectively.

`CCc1ccc(NC(=O)C=NNC(=N)N)cc1`: the inhibition in test [1] was 1.51%; in test [2] it was 1.46%; in test [3] it was 1.17%.

For the molecule `O=C(Nc1cccc(-c2ccc(-c3nc4cc(C(F)(F)F)ccc4[nH]3)cc2)c1)c1c[nH]cn1`, the inhibition came to 5.73% in test [1], 5.19% in test [2] and 0.52% in test [3].

For the molecule `Nc1ccc(Oc2ccc(Cc3cnc(N)nc3N)cc2)cc1`, the inhibition in test [1] worked out at 3.93%; in test [2], 4.16%; in test [3] it was 3.87%.

Take `CCCNCc1ccc(-c2ccc(CN(CCOC)C(=O)CCC(=O)c3ccc(OC)c(F)c3)cc2)nc1`: the values for the inhibition in test [1], in test [2] and in test [3] were 0.12%, 3.36% and 1.5%, respectively.

`Cc1c(Cc2ccccc2Cl)cnc2nc(N)nc(N)c12`: the inhibition in test [1] turned out to be 18.9%; in test [2], 37.5%; in test [3], 24.1%.

As to `NC(=O)c1cnc2cc(-c3ccoc3)ccc2c1Nc1ccc(NC(=O)Nc2ccccc2Cl)cc1`, the figures for the inhibition in test [1], in test [2] and in test [3] were 2.28%, 0.16% and -3.01%, respectively.

As to `N#Cc1cccc(/C=C/C(=O)NC2CCC(CCN3CCc4ccc(-c5cnccn5)cc4CC3)CC2)c1` (stereo not drawn), the inhibition in test [1] was found to be 7.94%; in test [2], 7.48%; in test [3] it was 7.56%.

As to `CC(C)(C)c1ccc(NC(=O)c2cccc(CN3CCCN(Cc4cccc(Cl)c4)CC3)c2)cc1`, the values for the inhibition in test [1], in test [2] and in test [3] were 5.32%, 4.37% and 2.14%, respectively.

As for `OC1CCCN(Cc2ccc(-c3cccc(-c4nc5ccccc5[nH]4)c3)cc2)C1` (stereo not drawn), the inhibition in test [1] was 2.79%; in test [2], 1.57%; in test [3] it was 2.79%.

Turning to `Cc1cccc2nc(O)c([N+](=O)[O-])c(O)c12`, the inhibition in test [1] was 2.09%; in test [2] it was 1.72%; in test [3], 2.14%.

Regarding `O=C(/C=C/c1ccc(Cl)c(Cl)c1)NCCCCCN1CCCC(C(=O)Nc2cccc(Cl)c2)C1` (stereo not drawn), the inhibition in test [1] is 3.89%; in test [2], 2.5%; in test [3], 1.07%.

As to `Cc1cccc2nc(-c3ccc(-c4cccc(CNCCCNS(C)(=O)=O)c4)cc3)[nH]c12`, the inhibition in test [1] is 0.32%; in test [2] it was 0.24%; in test [3], -0.36%.

`Cc1c(Oc2ccc(-n3ccnc3)cc2)ncnc1N1CCC2(CC1)CNCc1ccccc12`: the inhibition in test [1] was 10.5%; in test [2], 8.76%; in test [3] it was 2.5%.

As for `CCOc1ccccc1NC(=O)Nc1ccc2c(c1)CCN(C1CCC1)CC2`, the values for the inhibition in test [1], in test [2] and in test [3] were 9.64%, 6.1% and 10.2%, respectively.

As to `O=c1cc(NCCCNCc2cc(Br)ccc2F)[nH]c2ccccc12`, the inhibition is -1.01% in test [1], -0.63% in test [2] and -6.76% in test [3].

As for `Oc1ccc2ccccc2c1CNC1CCCCCC1`, the inhibition was 0.85% in test [1], 1.51% in test [2] and 1.96% in test [3].

In the case of `Cc1cc(=O)c(-c2ccc(Oc3ccc(Cl)cc3Cl)cc2)c(C)[nH]1`, the inhibition turned out to be 2.15% in test [1], 3.32% in test [2] and 1.9% in test [3].

`O=S(=O)(NCCN1CCCC1)c1cccc(-c2cccc(CNCc3ccc(F)cc3)c2)c1`: the inhibition is 0.2% in test [1], 2.85% in test [2] and -2.32% in test [3].

Regarding `Oc1cc(Nc2ccnc3cc(-c4ccc(CN5CCCCC5)o4)ccc23)c(Cl)cc1F`, the inhibition in test [1] came to 3.23%; in test [2] it was 6.46%; in test [3], 3.68%.

Take `O=C(NCCN1CCCCC1)N1CCCN(c2ncnc3cc(-c4ccccc4)sc23)CC1`: the inhibition in test [1] came out at 2.21%; in test [2], 1.64%; in test [3], 2.05%.

In the case of `CS(=O)(=O)c1ccc(CCNCc2ccc(-c3ccc(CNC4CCN(Cc5ccccc5)CC4)cc3)nc2)cc1`, the inhibition in test [1] was -0.83%; in test [2] it was -1.16%; in test [3], -2.69%.

Consider `NC(=O)COc1c(C2CCN(CCN3CCC(CNC(=O)c4ccc(-c5ccc(C(F)(F)F)cc5)cc4)CC3)CC2)ccc2c1CCCC2`, for which the figures for the inhibition in test [1], in test [2] and in test [3] were 4.85%, 4.29% and 3.32%, respectively.

As for `Nc1nc(Cc2ccc(Cl)cc2)nc(Cc2ccc(Cl)cc2)n1`, the inhibition in test [1] is -3.43%; in test [2], -1.17%; in test [3], 5.85%.

In the case of `COc1ccc(NC(=O)Nc2nc3ccccc3s2)cc1N1CCN(C)CC1`, the inhibition came out at 7.14% in test [1], 4.98% in test [2] and 5.72% in test [3].
